# Experimental data published in the supplement of paper PMC3334620.
# Whole data set: some 33,000 sequences, median “E-score (-0.5 to 0.5)” near -0.0034, cut for the highest 2% near 0.25. This is one part of a sample in which the highest values are shown more often than they occur.
# Molecular target: T1, Yap3 (UniProt P38749)
# T1 sequence: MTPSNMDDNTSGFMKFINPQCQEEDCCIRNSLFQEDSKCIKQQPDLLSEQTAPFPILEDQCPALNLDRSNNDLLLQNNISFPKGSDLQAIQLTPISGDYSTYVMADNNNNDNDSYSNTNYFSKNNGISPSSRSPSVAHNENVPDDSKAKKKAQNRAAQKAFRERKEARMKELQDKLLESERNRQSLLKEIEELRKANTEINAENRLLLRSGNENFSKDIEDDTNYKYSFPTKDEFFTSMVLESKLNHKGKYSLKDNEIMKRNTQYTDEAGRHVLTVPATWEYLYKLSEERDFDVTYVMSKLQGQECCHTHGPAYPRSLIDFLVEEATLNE
# Assay: PBM E-score (8-mer binding enrichment) (E-score (-0.5 to 0.5)); higher = stronger / more preferred TF binding
# Conditions: protein concentration: 100 nM; construct: GST-full length
# Experimental: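 Universal 'all 10-mer' protein binding microarrays (Agilent AMADID 015681) probed with GST-tagged S. cerevisiae TFs (full-length or DBD) made by in vitro transcription/translation (PURExpress), about 100-200 nM. Bound TF was detected with fluorescent anti-GST. Each ungapped 8-mer (which stands for itself and its reverse complement) is scored by the PBM enrichment score (E-score), a modified Wilcoxon-Mann-Whitney statistic from -0.5 to +0.5, computed with the Universal PBM Analysis Suite. Scale: above 0.35 generally sequence-specific binding.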
row,Sequence,PBM E-score
1,CTGTATAA,0.13
2,CGGATGAG,-0.0331
3,ACTACTAA,0.0558
4,GTTATGAA,0.172
5,AAACATAA,0.202
6,GCAAATCC,0.156
7,CTGACTAC,-0.0607
8,ACATATAT,0.123
9,AAAGAGAT,-0.0227
10,AGATTTGG,-0.12
11,ACATGTTG,0.13
12,TCTAATCA,0.185
13,ACTAATAC,0.288
14,ACGTAATA,0.44
15,CTGCCCTA,-0.132
16,TCGTAGAA,-0.0144
17,ATAATTTG,0.294
18,CGGATAGC,0.052
19,CTATTATA,0.145
20,GTAATACA,0.273
21,GGGATCGA,-0.124
22,ATGCGCAA,0.0772
23,AGTAAAAA,0.208
24,AGATAAGG,-0.0911
25,TACTACTA,0.223

row,Sequence,PBM E-score
1,ATAAATAG,0.195
2,CATAATCG,0.187
3,TTACGGAA,0.266
4,CCAACATA,0.305
5,CCTTTGTA,-0.135
6,AATCCCGG,-0.139
7,CGAACAAG,0.0425
8,ATATACTA,0.306
9,AGTACGAA,0.245
10,AGAGATAA,0.169
11,GGAGCAAA,0.016
12,CCATTTTA,0.222
13,CCTGGGTA,-0.172
14,CCTCAAGG,-0.145
15,ATTATGCG,0.297
16,AATATTAA,0.346
17,CATATTAA,0.299
18,GCTGAAAC,-0.0804
19,CGTCTGAC,0.066
20,ATCTCTCA,0.15
21,ACCAAGAC,0.175
22,AGCTGTCG,-0.197
23,CAAAATAA,0.296
24,AGCAAAAA,0.122
25,GGCGCTGA,-0.124

row,Sequence,PBM E-score
1,AATCGCGT,0.156
2,GCCGTATA,0.141
3,CTATTTTA,0.251
4,CCCACCAA,0.0694
5,GAATATTA,0.263
6,GAGTAATA,0.273
7,ACATAATG,0.211
8,CTTTGTCA,0.15
9,CTATAATA,0.0592
10,AACCTTCG,0.0416
11,ACGTGTTG,0.0914
12,CAGGGTCC,-0.29
13,TCAGCGCA,-0.216
14,TAAAAATA,0.26
15,AATCCTCC,-0.0151
16,AGTAATTG,0.164
17,AGAACGCG,0.14
18,CATATAGC,0.233
19,ACCAAATG,0.0905
20,TCCATTAA,0.0027
21,GTACCTAA,-0.0819
22,ATCGACAT,0.0988
23,ACTTCATC,0.0677
24,ACCAGACC,-0.206
25,ATAAAGTC,0.133

row,Sequence,PBM E-score
1,GAATAAAA,0.178
2,CCCACGTC,-0.122
3,AATATCAC,0.222
4,ATTACTTA,0.257
5,TCCTGTCA,-0.0145
6,CCGCGCGA,0.0991
7,AATAGAAG,0.0527
8,ATATTACA,0.226
9,ACTTATGC,0.0843
10,ATAAATCA,0.207
11,GAATAATA,0.292
12,ATGCTACC,0.0357
13,AGAATTAG,0.0612
14,GATTACGC,0.108
15,ACCCATCT,0.0208
16,AATAATGT,0.233
17,CGTGCACC,-0.0988
18,CTATCTTA,0.126
19,AACGGAAA,0.171
20,TCGCAAGA,-0.0427
21,ATTTGTAG,0.117
22,GTTTTATA,0.139
23,ATAATTAG,0.347
24,CATTAGTA,0.289
25,GTTATTAA,0.262
